Where a chain is given by its changes, count along the chain named. Whole data set: some 5,800 sequences, median “enrichment r” near 0.68, cut for the highest 2% near 11. For the sample, the highest values were picked, then their nearest neighbours and some sequences at random.
T1: UNK ZnF1-6 (called full-length) (human, UniProt Q9C0B0 30-357)
T1 sequence: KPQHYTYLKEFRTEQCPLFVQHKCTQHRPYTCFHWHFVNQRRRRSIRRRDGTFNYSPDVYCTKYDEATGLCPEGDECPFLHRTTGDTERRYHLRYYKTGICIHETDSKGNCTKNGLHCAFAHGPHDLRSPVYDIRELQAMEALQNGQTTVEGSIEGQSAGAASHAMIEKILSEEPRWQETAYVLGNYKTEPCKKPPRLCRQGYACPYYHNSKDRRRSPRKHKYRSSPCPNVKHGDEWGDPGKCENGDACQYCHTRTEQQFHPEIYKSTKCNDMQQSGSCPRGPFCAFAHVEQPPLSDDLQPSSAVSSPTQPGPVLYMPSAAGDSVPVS

B1: chr1:150647640:150647741:-|3pUTR|ENSG00000143457|unk|FALSE|unique (ssRNA)
RNA: GGGAGUUCUACAGUCCGACGAUCAGAUUCAAUUACCUGGAUGUCAAAGUCCUAGAGCCAGAAAUAUAUUCUCUCAUCCCUCUUAGCAUUCUCUUGCUCCCUCAUUCACUAGGGCAAAUGUCUAAAUGAAGAAAAGUCUCUCUCCAACAGAGGAUUGAGCAUCA
B2: chr1:109062613:109062715:-|3pUTR|ENSG00000197780|unk|total|mutant (ssRNA)
RNA: GGGAGUUCUACAGUCCGACGAUCAGUUCUGAAUACACAGGUUUUGUGUGUAUUUACUCUAUGUAUUAAAUUAUUAUUGCCCUCCGUUUAAAGUAAGGAUUACAAUUGGAUUUAAGCCGAUCACUGAAUGUUAUUGUUUAUGAACAACAGAGGAUUGAGCAUCA
B3: chrX:80717640:80717741:-|CDS|ENSG00000165288|msi1|FALSE|unique (ssRNA)
RNA: GGGAGUUCUACAGUCCGACGAUCCUGAGAAGUCCAAACAUGGACAUAUCUUCUUCCCCAAACAUCAGGCUUCGAAGACAUAGUAGUCAAAUUGAAGGUGUUAGACAAAUGCAUAACAAUGCUCCUCGGAGCCAGAUGGCCACUCAACAGAGGAUUGAGCAUCA
B4: chr6:37331633:37331734:+|3pUTR|ENSG00000065491|unk|FALSE|unique (ssRNA)
RNA: GGGAGUUCUACAGUCCGACGAUCCCGUUCCCCUUCUGCCCCAGUCUGAGCCAGUGAGGGGUAGCUUUUUAAAACCAUUAUUCUAGAUGGAGGAGGCACUGAUGCUUGUAACUCUGGAAAGAGGCCUACACCCAAGGGCUAGGACAACAGAGGAUUGAGCAUCA
B5: chr9:91409354:91409467:-|CDS|ENSG00000165030|unk|total|mutant (ssRNA)
RNA: GGGAGUUCUACAGUCCGACGAUCAAUGAAAGACAGUGGCUACAAAGUUUCUGACCCAGAGAACUUGUAUUUGAAGCAGGGGACCGCAAACUUAUCUGCAGAGGUUGUCUCACUCAAGAGACUUACCGCCACACAACCAAUCUCCAACAGAGGAUUGAGCAUCA
B6: chr7:137879121:137879144:-|3pUTR|ENSG00000182158|msi1_unk|FALSE|overlapping (ssRNA)
RNA: GGGAGUUCUACAGUCCGACGAUCUAAUCCCCAACCUACUUUUAGUUUUUUUGUUUUUUUUUUAUGGUUAAAAGUAACUUUUGUAGUUUAAAAAAAUCUUUCCUCUUUCAUAUAAAUAAGAAGUGGAAAUUGCCUUUUUAUUGUCAACAGAGGAUUGAGCAUCA
B7: ENSG00000186472:stop:overlap|stop_codon|ENSG00000186472|stop_codon|NA|stop_codon (ssRNA)
RNA: GGGAGUUCUACAGUCCGACGAUCUUUCUUGUAAAUGGAAAUUUUAUCAUGUGUAUAGAUUCUGUAGCAUGCUUUUCUUUAUUUAGUUUUACUUUAUUCCUUUAUUGUUCUGUUUCUUGAUUGUUUGCUUGAUUUGUUUGGUGUCAACAGAGGAUUGAGCAUCA
B8: chr7:107202531:107202632:-|3pUTR|ENSG00000164597|msi1|FALSE|unique (ssRNA)
RNA: GGGAGUUCUACAGUCCGACGAUCUAUUCUGAGAACUCAUAAAUAAAAUUCAGCCAAGAUUAAUCAAUCAAUCAAUCAAUCAGUAGACGUCAGAGAUAAGCAACUUUUUUUUCCAUUUAUUUGAAAUAAUAUACAAGAAUAUAGCAACAGAGGAUUGAGCAUCA
B9: chr2:224511460:224511569:-|CDS|ENSG00000036257|unk|FALSE|bound_elsewhere (ssRNA)
RNA: GGGAGUUCUACAGUCCGACGAUCGAAAGCCAGAAAUUUUUAGCAGAAAAUAGUGCUUCAGUAUAUAUAAAGAAAGUAGAAGCUAGAAUUAAUGAAGAAAUAGAACGAGUGAUGCACUGCCUUGACAAAUCAACGGAAGAACCACAACAGAGGAUUGAGCAUCA
B10: chr3:44647099:44647200:+|3pUTR|ENSG00000186448|msi1|FALSE|unique (ssRNA)
RNA: GGGAGUUCUACAGUCCGACGAUCAUUUGUAUGUAAACUACAUAAAGAACUUUCCAAAUUUAACAGUAAUAAGUAAAUACAAUUAGAAAAUAAGCAAAAGACAGACAUUUCACUGAAGUAUAGAUAGCAAAUAAGCAAAUGAAACAACAGAGGAUUGAGCAUCA
B11: chr11:43342853:43342954:+|3pUTR|ENSG00000166181|msi1|FALSE|unique (ssRNA)
RNA: GGGAGUUCUACAGUCCGACGAUCCUAGUUCUGCUGAUAAAGAUCAUCAGUUUUGAAAGGUUACUGAUUUUCCUCUUCCCUCUUAGUUUUUUACCCAAUAUAUGGAGAAGAGUAAUGGUCAAUCUUAACAUUUUGUUUUAAUUGCAACAGAGGAUUGAGCAUCA
B12: chr19:35623609:35623710:+|3pUTR|ENSG00000249115|unk|FALSE|unique (ssRNA)
RNA: GGGAGUUCUACAGUCCGACGAUCGCCUUCUAGUUUGUAUAGUUUCUUUUUUUACAUGUAAAUCAGCCAUUUGGAAUUUAUCCUAGCACAUGGAUCCAAUUUUGUCUUAUUUUACAUAUAUCCUAGUAGCACUUACUGAAAUUCCAACAGAGGAUUGAGCAUCA
B13: chr11:85958428:85958534:-|3pUTR|ENSG00000073921|unk|FALSE|unique (ssRNA)
RNA: GGGAGUUCUACAGUCCGACGAUCAGAAACAAUAACUGAAAUUAACUUUUCUUUUUUUAAAAAAAAUUAUAUUCAGUUUGCAGUAGACAUUCCUUAAGUAUUUGUAUUUAUUUAUGAUUAUCAAUUUUACAUAACAUUAAUAUUCAACAGAGGAUUGAGCAUCA
B14: chr10:73917138:73917420:+|3pUTR|ENSG00000122861|msi1|FALSE|unique (ssRNA)
RNA: GGGAGUUCUACAGUCCGACGAUCGGAAUGUAUUAUUCUGCAGCAUGACCUGUGACCAGCACUGUCUCAGUUUCACUUUCACAUAGAUGUCCCUUUCUUGGCCAGUUAUCCCUUCCUUUUAGCCUAGUUCAUCCAAUCCUCACUCAACAGAGGAUUGAGCAUCA
B15: chr7:137879121:137879144:-|3pUTR|ENSG00000182158|msi1_unk|total|mutant (ssRNA)
RNA: B6 RNA with U42C, A43C, U83C, A84C
B16: ENSG00000198589:be:win_3201|CDS|ENSG00000198589|bound_else_gene|NA|bound_elsewhere_windowed (ssRNA)
RNA: GGGAGUUCUACAGUCCGACGAUCAACUGGCAAAGAUUCAAUGACUGUCAGUGAAGUAACUGCUUCUAUAAGUUCUCCUUCAGAAGAGGAUGCCUCAGAGAUGCCAGAAUUCUUGGAUAAAUCUAUAGUAGAGGAAGAGGAAGACAACAGAGGAUUGAGCAUCA
B17: chr8:11323570:11323671:+|3pUTR|ENSG00000104643|unk|FALSE|unique (ssRNA)
RNA: GGGAGUUCUACAGUCCGACGAUCGAGCAUACAUAUACAAUGUGUUUCAAAUGCUGCUUGUAAAAUUAAACCAUCAUCUAGAAUAGAGUUAAUUUAUUAUAAUCAAGCUACAAAUAGGUUUUCUUAAACCAGAGAUGCACUGCCCAACAGAGGAUUGAGCAUCA
B18: chr17:44352837:44352938:+|3pUTR|ENSG00000030582|unk|total|mutant (ssRNA)
RNA: GGGAGUUCUACAGUCCGACGAUCCUGAAGACUCUGCAGCCCUCGGGACCCCACUCGGAGGGUGCCCUCUGCUCAGGCCUCCCCCGCACCUCCCCCUAACCAAAUUCUCCCUGGACCCCAUUCUGAGCUCCCCAUCACCAUGGGCAACAGAGGAUUGAGCAUCA
B19: ENSG00000107863:be:win_1351|CDS|ENSG00000107863|bound_else_gene|NA|bound_elsewhere_windowed (ssRNA)
RNA: GGGAGUUCUACAGUCCGACGAUCGUCCAGAUACGGCAACGCAGUGUGUCCCAAGAAAGACUGGAAGAUUCUGUGCUAAUGAAGUAUUGUCCAAGAAGUGCAUCUCAAGGAGCACUGACGUCUCCAUCUGUUAGUUUUAGUAAUCAACAGAGGAUUGAGCAUCA
B20: chr10:75150949:75151073:+|CDS|ENSG00000156671|unk|FALSE|unique (ssRNA)
RNA: GGGAGUUCUACAGUCCGACGAUCUGUUCGAAGAUUGGACCCAGAAUACUGGAAGACUAUACUGAGUUGUAUAUAUGUUUUUAUAGUAUUUGGAUUUACAUCUUUCAUUAUGGUUAUAGUCCAUGAGCGAGUGCCUGACAUGCACAACAGAGGAUUGAGCAUCA
B21: ENSG00000107863:be:win_4151|CDS|ENSG00000107863|bound_else_gene|NA|bound_elsewhere_windowed (ssRNA)
RNA: GGGAGUUCUACAGUCCGACGAUCAUUCAGCUACUAGUGACUCAACAAAAUCUAAGGGUUCUUGGGGAUCUGGAAAGGAUCAGUAUAGCAGGGAACUGCUUGUGUCCUCCAUCUUUGCAGCUGCUAGUCGCAAGAGGAAGAAGCCAACAGAGGAUUGAGCAUCA
B22: chr2:224001733:224001845:-|CDS|ENSG00000135919|unk|total|mutant (ssRNA)
RNA: GGGAGUUCUACAGUCCGACGAUCGGCCUCUGUGACGCUGCCUUCCAUCUGCUCCCACUUCAAUCCUCUGUCUCUCGAGGAACCCGGCUCCAACACGGGGAUCCAGGUUUUCAAUCAGAUUGUGAAGUCGAGGCCUCAUGACAACAACAGAGGAUUGAGCAUCA

Molecular target: T1, UNK ZnF1-6 (called full-length)
Assay: nsRBNS (natural sequence RNA bind-n-seq); RBNS binding buffer (assumed for nsRBNS): 25 mM Tris pH 7.5, 150 mM KCl, 3 mM MgCl2, 0.01% Triton X-100, 500 ug/ml BSA, 20 U/ml SUPERase-In, 4 C; UNK is unkempt and MSI1 is Musashi-1; names of the RNAs are library labels; protein concentration not given here; high values mean tight binding

How did the binding signal turn out when B1 was run?
Its binding signal is 0.623 enrichment R.

How did the binding signal turn out when B2 was run?
The binding signal was 0.999 enrichment R.

For B3, which binding signal is on record?
The binding signal was 0.592 enrichment R.

With B4 as the binder, how does the binding signal read?
Its binding signal is 2.05 enrichment R.

How did the binding signal turn out when B5 was run?
The binding signal was 0.615 enrichment R.

How did the binding signal turn out when B6 was run?
The binding signal was 14.9 enrichment R.

With B7 as the binder, how does the binding signal read?
Its binding signal is 0.541 enrichment R.

How did the binding signal turn out when B8 was run?
Its binding signal is 2.67 enrichment R.

How did the binding signal turn out when B9 was run?
Its binding signal is 16.7 enrichment R.

For B10, which binding signal is on record?
Its binding signal is 162 enrichment R.

How did the binding signal turn out when B11 was run?
The binding signal was 3.5 enrichment R.

B12 was tested. Which binding signal did it give?
The binding signal was 14.9 enrichment R.

For B13, which binding signal is on record?
Its binding signal is 2.18 enrichment R.

With B14 as the binder, how does the binding signal read?
The binding signal was 1.54 enrichment R.

How did the binding signal turn out when B15 was run?
Its binding signal is 0.762 enrichment R.

How did the binding signal turn out when B16 was run?
The binding signal was 0.614 enrichment R.

B17 was tested. Which binding signal did it give?
Its binding signal is 2.54 enrichment R.

B18 was tested. Which binding signal did it give?
The binding signal was 0.732 enrichment R.

How did the binding signal turn out when B19 was run?
Its binding signal is 4.38 enrichment R.

B20 was tested. Which binding signal did it give?
Its binding signal is 0.389 enrichment R.

For B21, which binding signal is on record?
Its binding signal is 0.489 enrichment R.

Which binding signal does the source give for B22 here?
Its binding signal is 0.666 enrichment R.

Reference: publication PMC12136788
